Among the data in PubChem BioAssay (Tox21) are Potency values, retold here.

Results filed as inconclusive are left out. Entries that show only a call come without a potency. More than one record can exist for a structure, and the calls need not agree. Calls of active or inactive are those of the source. Unless noted, the call rests on the fitted dose curve.

System in one assay: not listed separately
The assay can be described thus: p53 small molecule agonists, cell-based qHTS assay (AID 1963582; active means well fitted activation curve with a large enough effect in the signal ratio in the repeat runs, not every such curve was filed as active; the % refers to the signal ratio). As to conditions: HCT-116 p53RE-bla reporter, beta-lactamase FRET ratio, 16 h; series mostly up to 66 µM. An outline of the steps:
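In this cell-based concentration-response screen, a p53 response element drives beta-lactamase; cells received DMSO-borne compounds after 5 h culture and were incubated a further 16 h before FRET substrate development.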
Regarding `BrCCc1ccccc1`, the Potency result is “inactive”. The same measure, in the same setting: the value for `COCC(=O)N(c1c(C)cccc1C)[C@H](C)C(=O)OC` was “inactive”; that for `CN(C)C(=O)C(c1ccccc1)c1ccccc1` was “inactive”. The same measure, in the same setting: the value for `CN(CCCC(=O)c1cccnc1)N=O` was “inactive”. `COC(=O)[C@@H](N)CCCN/C(N)=N/[N+](=O)[O-]`: the Potency entry is “inactive”.

As to `CC[N+](=O)[O-]`, the Potency entry is “inactive”.

Turning to `CCCCCCC1CCOC1=O` (centres undefined), the Potency result was “inactive”. Still for that read-out and setting: the value for `O=[N+]([O-])c1ccccc1O` was “inactive”.

In another assay the target is 5-hydroxytryptamine receptor 2A (Homo sapiens) (UniProt P28223). The assay can be described thus: 5-hydroxytryptamine receptor 2A (HTR2A) small molecule antagonists, cell-based qHTS assay (AID 1963586). Further: nearly all actives have a fitted effect of over 45% in size. Further: potency means the concentration at half of the fitted maximal effect. Conditions: HTR2A-CHO cells, DOI-induced calcium flux, fluorescence; series mostly up to 61.5 µM. An outline of the steps: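 Antagonist-mode intracellular calcium assay: DOI (4 nM) added after 5 min compound pre-incubation at room temperature to dye-loaded HTR2A-CHO cells. Fluorescence followed for 3 min, sampled every second.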
5-hydroxytryptamine receptor 2A (Homo sapiens), sequence (P28223 whole entry, looked up): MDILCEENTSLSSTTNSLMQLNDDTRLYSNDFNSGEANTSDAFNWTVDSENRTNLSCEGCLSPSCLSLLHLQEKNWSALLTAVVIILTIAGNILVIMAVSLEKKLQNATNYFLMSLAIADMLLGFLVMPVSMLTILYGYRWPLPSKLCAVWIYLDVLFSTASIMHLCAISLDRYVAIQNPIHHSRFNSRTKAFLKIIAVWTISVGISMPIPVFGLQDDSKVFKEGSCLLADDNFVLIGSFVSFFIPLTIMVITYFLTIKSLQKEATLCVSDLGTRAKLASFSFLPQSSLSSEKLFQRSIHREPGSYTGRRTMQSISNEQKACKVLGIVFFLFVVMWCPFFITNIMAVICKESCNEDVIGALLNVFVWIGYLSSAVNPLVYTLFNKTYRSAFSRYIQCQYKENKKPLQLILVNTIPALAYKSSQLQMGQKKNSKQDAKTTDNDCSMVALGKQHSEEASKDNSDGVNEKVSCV
As to `ClC(Cl)=C(c1ccc(Cl)cc1)c1ccc(Cl)cc1`, the Potency result was “inactive”. On the same count and under the same terms, the value for `ClCCN1CCOCC1` was “inactive”; that for `C1CCC2CCCCC2C1` (centres undefined) was “inactive”. In the case of `CC12CC1(C)C(=O)N(c1cc(Cl)cc(Cl)c1)C2=O` (centres undefined), the Potency entry was “inactive”. The same measure, in the same setting: the value for `ClCc1cccnc1` was “inactive”; that for `CNC(=O)O/N=C/C(C)(C)S(C)=O` (centres undefined) was “inactive”; that for `CN(C)C(=O)Nc1ccc(Cl)cc1` was “inactive”. Consider `Cc1ccccc1CCl`, for which the Potency result was “inactive”. On the same count and under the same terms, the value for `CCOP(=S)(OCC)SCSc1cc(Cl)ccc1Cl` was “inactive”; that for `Nc1c(Br)cc([N+](=O)[O-])cc1[N+](=O)[O-]` was “inactive”; that for `COC[C@@H](NC(C)=O)C(=O)NCc1ccccc1` was “inactive”. The same measure, in the same setting: the value for `COc1cc(OC)nc(NC(=O)NS(=O)(=O)c2ncccc2C(=O)N(C)C)n1` was “inactive”.

As for `OCC(Br)CBr` (centres undefined), the Potency entry is “inactive”. Consider `c1ccc(C2CO2)cc1` (centres undefined), for which the Potency is 4.8 nM (active) and inactive. The same measure, in the same setting: the value for `CCN(C)N=O` was “inactive”; that for `C=CC(=O)OCCO` was “inactive”. `CCOP(OCC)OCC`: the Potency result is “inactive”.

For `CC(=O)C1CCOC1=O` (centres undefined), the Potency entry is “inactive”. As for `C#CCOC(=O)/C=C(C)/C=C/CC(C)CCCC(C)C` (centres undefined), the Potency result was “inactive”.

For the molecule `CCN(CC)C1CCCCC1`, the Potency entry was “inactive”. The same measure, in the same setting: the value for `CCCCC(CC)COC(=O)c1ccc(C(=O)OCC(CC)CCCC)c(C(=O)OCC(CC)CCCC)c1` (centres undefined) was “inactive”.
